In PubChem BioAssay (Tox21):
Inconclusive results are not listed. Entries that show only a call come without a potency. Active and inactive are the calls of the source. Calls follow the shape of the full dose curve.

Assay: qHTS assay for small molecule disruptors of the mitochondrial membrane potential - cell viability (AID 720634);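 also: human HepG2 liver cancer cells; nearly all actives have a fitted effect of over 20% in size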
Conditions: HepG2 viability, ATP luminescence (CellTiter-Glo), 1 h; series mostly up to 83.2 µM
Excerpt: U.S. Tox21 Program National Center for Advancing Translational Sciences [NCATS] NIH Chemical Genomics Center [NCGC] U.S. Environmental Protection Agency [EPA] National Institutes of Environmental Health Sciences [NIEHS] National Toxicology Program [NTP] U.S. Food and Drug Administration [FDA] Tox21 Assay Overview: Mitochondrial membrane potential (MMP), one of the parameters for mitochondrial function, is generated by mitochondrial electron transport chain that creates an electrochemical gradient by a series of redox reactions. This gradient drives the synthesis of ATP, a crucial molecule for various cellular processes. Measuring MMP in living cells is commonly used to assess the effect of chemicals on mitochondrial function; decreases in MMP can be detected using lipophilic cationic fluorescent dyes. […] The dye accumulates in the mitochondria of healthy cells as aggregates, with red fluorescence. The mitochondrial potential decreases and the dye could not accumulate in the mitochondria and remains in the cytoplasm in monomers, with green fluorescence. In addition to the mitochondrial potential assay, these cells were also used to test the cytotoxicity by determining the cell viability in the culture based on the quantitation of ATP present. The cytotoxicity was measured in the same assay well of MMP assay.
Tox21 Assay Protocol Summary: 2,000 HepG2 cells in 5 uL/well were dispensed into black, clear-bottom 1536-well plates using a Multidrop Combi (Thermo Scientific) dispenser. The assay plates were incubated for an overnight at 37 C to allow cells to attach to the wells, followed by the transfer of 23 nL compound or DMSO vehicle by a pin tool (Kalypsys). The plates were incubated for 1 hr at 37 C and 5% CO2, followed by the addition of 5 uL of 2X m-MPI dye into each well using Flying Reagent Dispenser (Aurora Discovery) and then CellTiter-Glo reagent was added at 4 uL/well and incubated 30 min at room temperature. Then luminescence intensity was quantified on a ViewLux CCD-based plate reader.

Question: Which Potency does the source give for CC(C)(COC(=O)c1ccccc1)COC(=O)c1ccccc1 here?
Answer: The Potency was “inactive”.

Question: With O=C(O)c1ccc(S(=O)(=O)O)cc1C(=O)O as the compound, how does the Potency read?
Answer: The Potency was “inactive”.

Question: Which Potency does the source give for O=C(O)c1ccco1 here?
Answer: The Potency was “inactive”.

Question: Which Potency does the source give for O=C(Nc1ccc(S(=O)(=O)N2CCOCC2)cc1)c1cc(Cl)ccc1NS(=O)(=O)c1ccc(Cl)s1 here?
Answer: Its Potency is “inactive”.

Question: Which Potency does the source give for Nc1ncn([C@H]2C[C@H](O)[C@@H](CO)O2)c(=O)n1 here?
Answer: The Potency was “inactive”.

Question: With CCOc1ccc(O)cc1 as the compound, how does the Potency read?
Answer: The Potency was “inactive”.

Question: For CNCCCCOc1ccccc1Cc1ccccc1, which Potency is on record?
Answer: Its Potency is “inactive”.

Question: With O=C1OC(CN2CCOCC2)CN1/N=C/c1ccc([N+](=O)[O-])o1 (stereo not given) as the compound, how does the Potency read?
Answer: Its Potency is “inactive”.

Question: For CC(=O)c1ccc2c(c1)N(CCCN(C)C)c1ccccc1S2, which Potency is on record?
Answer: Its Potency is “inactive”.

Question: With CC(C)O.CC(C)O.CCOC(=O)/C=C(\C)O.CCOC(=O)/C=C(\C)O.[Ti] as the compound, how does the Potency read?
Answer: Its Potency is “inactive”.

Question: Which Potency does the source give for CCOC(=O)C(F)(F)F here?
Answer: The Potency was “inactive”.

Question: For NCC(=O)O, which Potency is on record?
Answer: Its Potency is “inactive”.

Question: Which Potency does the source give for COc1ccc(-c2nc3ccc(C4=NNC(=O)CC4C)cc3[nH]2)cc1 (stereo not given) here?
Answer: The Potency was “inactive”.

Question: With O=C1c2ccccc2S(=O)(=O)N1CCCCN1CCN(c2ncccn2)CC1 as the compound, how does the Potency read?
Answer: Its Potency is “inactive”.

Question: For Nc1cccc(S(=O)(=O)c2cccc(N)c2)c1, which Potency is on record?
Answer: The Potency was “inactive”.

Question: Which Potency does the source give for C=C(C)C(=O)OCC here?
Answer: The Potency was “inactive”.

Question: With CN(C)CCN(Cc1ccccc1)c1ccccn1 as the compound, how does the Potency read?
Answer: Its Potency is “inactive”.

Question: Which Potency does the source give for O=P(O)(OCc1ccccc1)OCc1ccccc1 here?
Answer: The Potency was “inactive”.

Question: For CCOC(=O)c1cccnc1, which Potency is on record?
Answer: The Potency was “inactive”.

Question: With CN(C)CCN(Cc1ccc(Cl)cc1)c1ccccn1 as the compound, how does the Potency read?
Answer: Its Potency is “inactive”.

Question: With CCC(C)c1cc(C(C)(C)C)c(O)c(C(C)(C)C)c1 (stereo not given) as the compound, how does the Potency read?
Answer: Its Potency is “inactive”.

Question: Which Potency does the source give for COc1cc2nc(N(C)CCCNC(=O)C3CCCO3)nc(N)c2cc1OC (stereo not given) here?
Answer: Its Potency is “inactive”.

Question: For O=C1[C@H]2CCCC[C@H]2C(=O)N1CCCCN1CCN(c2nsc3ccccc23)CC1, which Potency is on record?
Answer: Its Potency is “inactive”.

Question: For CC(=O)NO, which Potency is on record?
Answer: The Potency was “inactive”.

Question: Which Potency does the source give for CC(COCCO)OCCO (stereo not given) here?
Answer: The Potency was “inactive”.

Question: Which Potency does the source give for CN(C)c1ccc(CCO)cc1 here?
Answer: The Potency was “inactive”.

Question: Which Potency does the source give for CCCCOC(=O)CCCCCCCC(=O)OCCCC here?
Answer: Its Potency is “inactive”.

Question: With CCOC(=O)C1=C[C@]2(CC)CCCN3CCc4c(n1c1ccccc41)[C@@H]32 as the compound, how does the Potency read?
Answer: Its Potency is “inactive”.

Question: With CN1CCN(C(c2ccccc2)c2ccccc2)CC1 as the compound, how does the Potency read?
Answer: The Potency was “inactive”.

Question: For O=C(CS)Nc1ccccc1, which Potency is on record?
Answer: The Potency was “inactive”.

Question: For c1ccc(CNCCNCc2ccccc2)cc1, which Potency is on record?
Answer: Its Potency is “inactive”.

Question: Which Potency does the source give for CCCOC(C(=O)OC1CCN(C)CC1)(c1ccccc1)c1ccccc1 here?
Answer: Its Potency is “inactive”.

Question: For Brc1c2ccccc2c(Br)c2ccccc12, which activity change, negative = cytotoxicity is on record?
Answer: The activity change, negative = cytotoxicity was -7.1% [at 8.08 µM] (inactive).

Question: For C/C=C/C=C/CO, which Potency is on record?
Answer: Its Potency is “inactive”.

Question: For O=C(OCCCCCCOC(=O)c1ccccc1)c1ccccc1, which Potency is on record?
Answer: Its Potency is “inactive”.

Question: For C[N+]1(CC2COC(c3ccccc3)(C3CCCCC3)O2)CCCCC1 (stereo not given), which Potency is on record?
Answer: The Potency was “inactive”.

Question: Which Potency does the source give for CNCCCN1c2ccccc2CCc2ccccc21 here?
Answer: Its Potency is “inactive”.

Question: Which Potency does the source give for CCCCC(=O)OCC(=O)[C@H]1[C@H](C)C[C@H]2[C@@H]3C[C@H](F)C4=CC(=O)C=C[C@]4(C)[C@@]3(F)[C@@H](O)C[C@@]21C here?
Answer: The Potency was “inactive”.

Question: For CN(Cc1ccc(C(C)(C)C)cc1)Cc1cccc2ccccc12, which Potency is on record?
Answer: Its Potency is “inactive”.

Question: Which Potency does the source give for C=C1C(=C/C=C2\CCC[C@]3(C)[C@@H]([C@H](C)/C=C/[C@@H](O)C4CC4)CC[C@@H]23)C[C@@H](O)C[C@@H]1O here?
Answer: Its Potency is “inactive”.
